# Source: PubChem BioAssay (EPA / NIEHS)
# Active and inactive are the calls of the source. Rule for the calls: active = hit-call score of the fitted dose curve at least 0.9, where 1 is the maximum; inactive = score below 0.9.
# System: not listed separately
# Assay: ATG_ERE_CIS: Attagene CIS-FACTORIAL HepG2 Assay for Estrogen Response Element (ERE) (AID 2282940)
# Conditions: HepG2 ERE cis-reporter, Attagene RNA transcript; actives raise or lower the signal
# In short: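 After a 24 h chemical treatment, RNA from reporter-transfected HepG2 cells is reverse-transcribed, PCR-amplified and fluorescently labelled. Fragments separated by capillary electrophoresis give reporter signal; DMSO serves as negative control.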
SMILES,outcome,AC50
COc1cc(NC(=O)CC(C)=O)c(OC)cc1Cl,inactive,–
O=C(O)CCCC[C@@H]1SC[C@@H]2NC(=O)N[C@@H]21,inactive,–
CCCNC(=O)NS(=O)(=O)c1ccc(Cl)cc1,inactive,–
C=C(C)C(=O)OCCOc1ccccc1,inactive,–
CC(C)(C)C(=O)CCc1ccc(Cl)cc1,–,30.2 µM (active)
COC(=O)/C=C\C(=O)O,inactive,–
[Cl][Nd]([Cl])[Cl],inactive,–
NCCCN1CCN(CCCN)CC1,inactive,–
CCCCC(CC)COC(=O)c1ccccc1O (stereo unspecified),–,32.5 µM (active)
COc1ccc(C(Cl)=C(c2ccc(OC)cc2)c2ccc(OC)cc2)cc1,inactive,–
CCCOC(=O)CCCCC(=O)OCCC,inactive,–
CCOC(=O)N1CCC(=C2c3ccc(Cl)cc3CCc3cccnc32)CC1,inactive,–
c1ccc(-c2ccccn2)nc1,inactive,–
CNC(=S)N(C)C,inactive,–
C[C@]12C=CC(=O)C=C1CC[C@@H]1[C@@H]2[C@@H](O)C[C@@]2(C)[C@H]1CC[C@]2(O)C(=O)CO,inactive,–
Cc1ccc(C(C)(C)C)cc1,inactive,–

# System: not listed separately
# Assay: ATG_Ets_CIS: Attagene CIS-FACTORIAL HepG2 Assay for human Erythroblast Transformation Specific (ETS) (AID 2282941)
# Conditions: HepG2 ETS cis-reporter transcription, actives raise or lower the signal
# In short: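 Steps: transfect HepG2 with multiple reporter units; treat compound 24 h; isolate RNA, DNase-treat, reverse-transcribe; PCR-amplify, label with 6-FAM, digest with HpaI; separate by capillary electrophoresis. Activity fitted both directions versus DMSO.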
SMILES,outcome,AC50
C=CC(C)(C)C,inactive,–
CCCCCCCCCCCCCOP(=O)(O)O,inactive,–
CC(C)=CCC[C@H](C)CCO,inactive,–
NC(=O)OCC(COC(N)=O)c1ccccc1,inactive,–
CCCCC(CC)COCC1CO1 (stereo unspecified),inactive,–
CC(=O)OCC(=O)[C@@]12N=C(C)O[C@@H]1C[C@H]1[C@@H]3CCC4=CC(=O)C=C[C@]4(C)[C@H]3[C@@H](O)C[C@@]12C,inactive,–
CC=CC(=O)N(CC)c1ccccc1C,inactive,–
CN1C(=O)N(C)C(O)C1O (stereo unspecified),inactive,–
COc1ccc2nc(N)sc2c1,inactive,–
CCOCC(=O)O,inactive,–
Nc1ncn([C@@H]2O[C@H](CO)[C@@H](O)[C@H]2O)c(=O)n1,–,39.5 µM (active)
OC1CCCC1,inactive,–
O=c1c2ccccc2oc2ccccc12,inactive,–
Cc1ccc(C(C)c2ccc(C)c(C)c2)cc1C,inactive,–
CC(C)CCCC(C)CC=O (stereo unspecified),inactive,–
CC(=O)NS(=O)(=O)c1ccc(N)cc1,inactive,–
CCCCCCCC/C=C\CCCCCCCC(=O)OCCO,inactive,–
O=C1c2ccccc2C(=O)C1c1nc2ccccc2c(Br)c1O,inactive,–
C[C@]12CCC(=O)C=C1CC[C@@H]1[C@@H]2C(=O)C[C@@]2(C)[C@H]1CC[C@]2(O)C(=O)CO,inactive,–
CCN(CC#N)c1cccc(C)c1,inactive,–

SMILES,outcome,AC50
CC1(C)S[C@@H]2[C@H](NC(=O)COc3ccccc3)C(=O)N2[C@H]1C(=O)O,inactive,–
COc1c2ccoc2cc2oc(=O)ccc12,inactive,–
O=c1[nH]nc(-c2ccc([N+](=O)[O-])o2)o1,inactive,–
C=C[Si](OC(C)=O)(OC(C)=O)OC(C)=O,inactive,–
COc1cc(NC(=O)CC(C)=O)c(OC)cc1Cl,inactive,–
O=C(O)CCCC[C@@H]1SC[C@@H]2NC(=O)N[C@@H]21,inactive,–
CCCNC(=O)NS(=O)(=O)c1ccc(Cl)cc1,inactive,–
C=C(C)C(=O)OCCOc1ccccc1,inactive,–
CC(C)(C)C(=O)CCc1ccc(Cl)cc1,inactive,–
COC(=O)/C=C\C(=O)O,inactive,–
[Cl][Nd]([Cl])[Cl],inactive,–
NCCCN1CCN(CCCN)CC1,inactive,–
CCCCC(CC)COC(=O)c1ccccc1O (stereo unspecified),inactive,–
COc1ccc(C(Cl)=C(c2ccc(OC)cc2)c2ccc(OC)cc2)cc1,inactive,–
CCCOC(=O)CCCCC(=O)OCCC,inactive,–
CCOC(=O)N1CCC(=C2c3ccc(Cl)cc3CCc3cccnc32)CC1,inactive,–
c1ccc(-c2ccccn2)nc1,inactive,–
CNC(=S)N(C)C,inactive,–
C[C@]12C=CC(=O)C=C1CC[C@@H]1[C@@H]2[C@@H](O)C[C@@]2(C)[C@H]1CC[C@]2(O)C(=O)CO,inactive,–
Cc1ccc(C(C)(C)C)cc1,inactive,–

# Biological target: Hepatocyte nuclear factor 3-beta (Homo sapiens) (UniProt Q9Y261)
# Sequence (Q9Y261 whole entry, looked up): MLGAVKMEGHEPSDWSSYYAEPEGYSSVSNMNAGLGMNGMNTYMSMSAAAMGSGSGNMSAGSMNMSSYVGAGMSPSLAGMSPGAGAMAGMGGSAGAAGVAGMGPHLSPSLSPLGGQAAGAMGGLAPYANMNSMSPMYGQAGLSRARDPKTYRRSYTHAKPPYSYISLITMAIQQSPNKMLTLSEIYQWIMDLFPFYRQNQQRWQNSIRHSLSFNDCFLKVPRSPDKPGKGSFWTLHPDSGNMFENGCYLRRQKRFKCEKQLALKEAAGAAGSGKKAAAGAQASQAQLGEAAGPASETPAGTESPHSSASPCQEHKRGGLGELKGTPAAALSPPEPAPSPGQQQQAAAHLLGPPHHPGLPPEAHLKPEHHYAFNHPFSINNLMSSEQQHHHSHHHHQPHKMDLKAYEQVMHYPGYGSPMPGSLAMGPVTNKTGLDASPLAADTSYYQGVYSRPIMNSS
# Assay: ATG_FoxA2_CIS: Attagene CIS-FACTORIAL HepG2 Assay for human Forkhead box A2 (FOXA2) (AID 2282942)
# Conditions: HepG2 cis-reporter transcription factor activity, 24 h; actives raise or lower the signal
# In short: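 Reporter transcript induction is measured by fluorescence after capillary electrophoresis of RT-PCR products from HepG2 cells exposed 24 h. Cis-regulated reporter units report endogenous factor activity; curves fitted both directions against DMSO.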
SMILES,outcome,AC50
C=CC(C)(C)C,inactive,–
CCCCCCCCCCCCCOP(=O)(O)O,inactive,–
CC(C)=CCC[C@H](C)CCO,inactive,–
NC(=O)OCC(COC(N)=O)c1ccccc1,inactive,–
CCCCC(CC)COCC1CO1 (stereo unspecified),inactive,–
CC(=O)OCC(=O)[C@@]12N=C(C)O[C@@H]1C[C@H]1[C@@H]3CCC4=CC(=O)C=C[C@]4(C)[C@H]3[C@@H](O)C[C@@]12C,inactive,–
CC=CC(=O)N(CC)c1ccccc1C,inactive,–
CN1C(=O)N(C)C(O)C1O (stereo unspecified),inactive,–
COc1ccc2nc(N)sc2c1,inactive,–
CCOCC(=O)O,inactive,–
Nc1ncn([C@@H]2O[C@H](CO)[C@@H](O)[C@H]2O)c(=O)n1,inactive,–
OC1CCCC1,inactive,–
O=c1c2ccccc2oc2ccccc12,inactive,–
Cc1ccc(C(C)c2ccc(C)c(C)c2)cc1C,inactive,–
CC(C)CCCC(C)CC=O (stereo unspecified),inactive,–
CC(=O)NS(=O)(=O)c1ccc(N)cc1,inactive,–
CCCCCCCC/C=C\CCCCCCCC(=O)OCCO,inactive,–
O=C1c2ccccc2C(=O)C1c1nc2ccccc2c(Br)c1O,–,1.26 µM (active)
C[C@]12CCC(=O)C=C1CC[C@@H]1[C@@H]2C(=O)C[C@@]2(C)[C@H]1CC[C@]2(O)C(=O)CO,inactive,–
CCN(CC#N)c1cccc(C)c1,inactive,–

SMILES,outcome,AC50
CC1(C)S[C@@H]2[C@H](NC(=O)COc3ccccc3)C(=O)N2[C@H]1C(=O)O,inactive,–
COc1c2ccoc2cc2oc(=O)ccc12,inactive,–
O=c1[nH]nc(-c2ccc([N+](=O)[O-])o2)o1,inactive,–
C=C[Si](OC(C)=O)(OC(C)=O)OC(C)=O,inactive,–
COc1cc(NC(=O)CC(C)=O)c(OC)cc1Cl,inactive,–
O=C(O)CCCC[C@@H]1SC[C@@H]2NC(=O)N[C@@H]21,inactive,–
CCCNC(=O)NS(=O)(=O)c1ccc(Cl)cc1,inactive,–
C=C(C)C(=O)OCCOc1ccccc1,inactive,–
CC(C)(C)C(=O)CCc1ccc(Cl)cc1,inactive,–
COC(=O)/C=C\C(=O)O,inactive,–
[Cl][Nd]([Cl])[Cl],inactive,–
NCCCN1CCN(CCCN)CC1,inactive,–
CCCCC(CC)COC(=O)c1ccccc1O (stereo unspecified),inactive,–
COc1ccc(C(Cl)=C(c2ccc(OC)cc2)c2ccc(OC)cc2)cc1,inactive,–
CCCOC(=O)CCCCC(=O)OCCC,inactive,–
CCOC(=O)N1CCC(=C2c3ccc(Cl)cc3CCc3cccnc32)CC1,inactive,–
c1ccc(-c2ccccn2)nc1,inactive,–
CNC(=S)N(C)C,inactive,–
C[C@]12C=CC(=O)C=C1CC[C@@H]1[C@@H]2[C@@H](O)C[C@@]2(C)[C@H]1CC[C@]2(O)C(=O)CO,inactive,–
Cc1ccc(C(C)(C)C)cc1,inactive,–
